The supplement of paper PMC11732987, “Enantioselective OTUD7B fragment discovery through chemoproteomics screening and high-throughput optimisation” (Communications Chemistry, 2025)

Key:
Assay in all cases: log2 ratio of Biotin-Ahx-Ub-VS probe labelling (fragment/DMSO); higher = less target engagement (more negative = stronger competition), active = hit call of the paper (q ≤ 0.05, log2 ratio ≤ -1)
Conditions in all cases: compound concentration: 200 uM; treatment time: 3 h
USP34 = USP34 (UniProt Q70CQ2)
Chain of USP34 (Q70CQ2 whole entry, the tested form may be a part): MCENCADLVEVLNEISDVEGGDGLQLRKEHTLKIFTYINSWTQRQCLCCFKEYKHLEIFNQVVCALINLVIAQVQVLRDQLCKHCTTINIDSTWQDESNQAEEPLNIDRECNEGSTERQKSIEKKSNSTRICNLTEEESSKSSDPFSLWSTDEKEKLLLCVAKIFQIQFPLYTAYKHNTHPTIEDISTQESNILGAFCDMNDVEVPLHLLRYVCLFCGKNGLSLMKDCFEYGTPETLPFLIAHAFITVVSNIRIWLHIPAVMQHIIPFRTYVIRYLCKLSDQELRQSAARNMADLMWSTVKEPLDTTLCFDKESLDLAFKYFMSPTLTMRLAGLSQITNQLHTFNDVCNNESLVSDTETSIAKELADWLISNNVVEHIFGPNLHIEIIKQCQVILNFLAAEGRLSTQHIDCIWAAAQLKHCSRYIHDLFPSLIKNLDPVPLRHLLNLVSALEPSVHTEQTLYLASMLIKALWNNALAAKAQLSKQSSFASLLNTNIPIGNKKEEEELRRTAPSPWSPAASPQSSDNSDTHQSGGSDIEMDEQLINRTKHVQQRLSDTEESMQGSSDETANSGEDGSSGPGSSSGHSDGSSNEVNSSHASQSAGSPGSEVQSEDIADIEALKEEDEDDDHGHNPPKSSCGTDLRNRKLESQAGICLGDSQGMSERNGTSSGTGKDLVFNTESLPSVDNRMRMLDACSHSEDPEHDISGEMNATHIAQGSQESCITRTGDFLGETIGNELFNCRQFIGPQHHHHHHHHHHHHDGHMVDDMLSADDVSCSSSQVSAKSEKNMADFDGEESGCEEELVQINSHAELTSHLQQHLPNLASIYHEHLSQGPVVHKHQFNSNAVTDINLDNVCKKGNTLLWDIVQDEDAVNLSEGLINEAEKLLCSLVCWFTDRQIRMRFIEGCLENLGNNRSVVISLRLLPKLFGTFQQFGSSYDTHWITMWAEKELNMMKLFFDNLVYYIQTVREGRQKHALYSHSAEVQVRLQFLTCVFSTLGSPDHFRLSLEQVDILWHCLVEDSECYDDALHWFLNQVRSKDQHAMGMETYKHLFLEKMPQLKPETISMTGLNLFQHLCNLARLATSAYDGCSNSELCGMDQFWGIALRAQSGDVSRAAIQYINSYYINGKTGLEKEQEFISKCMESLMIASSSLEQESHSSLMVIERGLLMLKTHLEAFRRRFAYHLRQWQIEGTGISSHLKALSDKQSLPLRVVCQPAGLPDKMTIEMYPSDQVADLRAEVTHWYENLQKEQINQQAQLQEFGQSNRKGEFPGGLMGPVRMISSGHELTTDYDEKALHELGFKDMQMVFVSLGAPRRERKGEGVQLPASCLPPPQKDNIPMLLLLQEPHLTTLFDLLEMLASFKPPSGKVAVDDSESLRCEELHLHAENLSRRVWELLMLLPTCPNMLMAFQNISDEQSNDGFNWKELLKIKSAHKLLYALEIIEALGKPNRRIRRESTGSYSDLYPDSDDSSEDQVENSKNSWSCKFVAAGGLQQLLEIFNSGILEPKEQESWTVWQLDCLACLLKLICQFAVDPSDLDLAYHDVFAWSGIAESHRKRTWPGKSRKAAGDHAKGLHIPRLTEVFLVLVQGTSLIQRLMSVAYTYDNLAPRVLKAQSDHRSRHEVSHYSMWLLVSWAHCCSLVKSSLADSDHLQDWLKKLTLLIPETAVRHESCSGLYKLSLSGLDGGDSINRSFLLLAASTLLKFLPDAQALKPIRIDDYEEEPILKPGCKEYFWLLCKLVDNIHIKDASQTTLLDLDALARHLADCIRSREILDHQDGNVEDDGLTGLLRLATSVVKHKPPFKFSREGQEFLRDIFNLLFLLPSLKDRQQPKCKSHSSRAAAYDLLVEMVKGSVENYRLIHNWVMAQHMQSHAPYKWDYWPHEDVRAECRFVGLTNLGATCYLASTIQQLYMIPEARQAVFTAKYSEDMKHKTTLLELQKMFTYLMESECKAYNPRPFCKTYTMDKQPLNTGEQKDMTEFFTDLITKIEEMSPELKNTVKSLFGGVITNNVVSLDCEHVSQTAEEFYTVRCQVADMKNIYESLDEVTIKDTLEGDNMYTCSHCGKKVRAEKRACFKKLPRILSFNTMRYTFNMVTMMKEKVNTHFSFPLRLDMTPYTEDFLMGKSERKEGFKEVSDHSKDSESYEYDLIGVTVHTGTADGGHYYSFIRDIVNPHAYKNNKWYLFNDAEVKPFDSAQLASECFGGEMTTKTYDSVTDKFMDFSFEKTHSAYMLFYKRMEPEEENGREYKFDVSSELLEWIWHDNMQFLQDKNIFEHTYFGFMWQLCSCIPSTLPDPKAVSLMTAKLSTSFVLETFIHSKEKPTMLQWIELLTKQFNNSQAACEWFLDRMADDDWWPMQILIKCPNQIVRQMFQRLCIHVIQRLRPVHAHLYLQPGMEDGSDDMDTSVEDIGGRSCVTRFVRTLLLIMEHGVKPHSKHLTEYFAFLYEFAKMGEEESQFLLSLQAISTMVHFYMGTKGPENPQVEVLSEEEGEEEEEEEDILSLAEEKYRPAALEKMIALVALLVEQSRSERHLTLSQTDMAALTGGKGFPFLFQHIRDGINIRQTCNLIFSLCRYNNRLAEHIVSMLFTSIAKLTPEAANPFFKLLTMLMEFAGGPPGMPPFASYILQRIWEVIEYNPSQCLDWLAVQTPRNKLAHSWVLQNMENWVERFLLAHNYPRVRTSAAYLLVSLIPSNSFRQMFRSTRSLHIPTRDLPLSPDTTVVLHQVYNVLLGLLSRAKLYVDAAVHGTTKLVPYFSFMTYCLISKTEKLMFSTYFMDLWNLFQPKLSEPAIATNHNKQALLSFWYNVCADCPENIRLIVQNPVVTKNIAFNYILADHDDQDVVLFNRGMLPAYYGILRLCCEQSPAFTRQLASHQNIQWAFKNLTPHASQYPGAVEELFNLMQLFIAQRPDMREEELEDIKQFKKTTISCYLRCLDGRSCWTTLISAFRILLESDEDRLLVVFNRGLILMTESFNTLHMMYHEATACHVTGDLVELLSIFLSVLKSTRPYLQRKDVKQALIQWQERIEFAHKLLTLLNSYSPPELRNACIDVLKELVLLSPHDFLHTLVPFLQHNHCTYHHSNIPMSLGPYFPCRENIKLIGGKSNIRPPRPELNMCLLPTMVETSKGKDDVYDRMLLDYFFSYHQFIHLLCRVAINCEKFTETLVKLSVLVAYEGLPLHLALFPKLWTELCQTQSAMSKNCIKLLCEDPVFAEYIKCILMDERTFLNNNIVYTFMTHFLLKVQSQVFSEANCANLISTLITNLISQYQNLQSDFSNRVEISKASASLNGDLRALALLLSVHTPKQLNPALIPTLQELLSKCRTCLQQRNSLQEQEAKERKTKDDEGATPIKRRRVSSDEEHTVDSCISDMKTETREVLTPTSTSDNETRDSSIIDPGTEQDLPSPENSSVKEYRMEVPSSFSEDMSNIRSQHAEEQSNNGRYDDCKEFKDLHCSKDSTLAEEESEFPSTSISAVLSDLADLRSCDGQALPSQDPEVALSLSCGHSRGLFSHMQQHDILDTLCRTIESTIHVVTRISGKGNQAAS
Outline: (§1)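 HEK293T lysate, 495 µg per sample in Tris/CHAPS/IGEPAL buffer with protease inhibitors, was treated in triplicate with fragment at 200 µM or vehicle for 3 h and then with Biotin-Ahx-Ub-VS at 0.5 µM final for 1 h. Labelled DUBs were NeutrAvidin-enriched, digested with LysC and trypsin, and run by diaPASEF LC-MS/MS. Spectronaut label-free quantities were global-median-normalised, and values are average log2 fragment/vehicle ratios by unpaired t-test on proteins with ≥2 unique peptides.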

USP36 = biological target: T1, USP36 (UniProt Q9P275)
T1 sequence (whole entry): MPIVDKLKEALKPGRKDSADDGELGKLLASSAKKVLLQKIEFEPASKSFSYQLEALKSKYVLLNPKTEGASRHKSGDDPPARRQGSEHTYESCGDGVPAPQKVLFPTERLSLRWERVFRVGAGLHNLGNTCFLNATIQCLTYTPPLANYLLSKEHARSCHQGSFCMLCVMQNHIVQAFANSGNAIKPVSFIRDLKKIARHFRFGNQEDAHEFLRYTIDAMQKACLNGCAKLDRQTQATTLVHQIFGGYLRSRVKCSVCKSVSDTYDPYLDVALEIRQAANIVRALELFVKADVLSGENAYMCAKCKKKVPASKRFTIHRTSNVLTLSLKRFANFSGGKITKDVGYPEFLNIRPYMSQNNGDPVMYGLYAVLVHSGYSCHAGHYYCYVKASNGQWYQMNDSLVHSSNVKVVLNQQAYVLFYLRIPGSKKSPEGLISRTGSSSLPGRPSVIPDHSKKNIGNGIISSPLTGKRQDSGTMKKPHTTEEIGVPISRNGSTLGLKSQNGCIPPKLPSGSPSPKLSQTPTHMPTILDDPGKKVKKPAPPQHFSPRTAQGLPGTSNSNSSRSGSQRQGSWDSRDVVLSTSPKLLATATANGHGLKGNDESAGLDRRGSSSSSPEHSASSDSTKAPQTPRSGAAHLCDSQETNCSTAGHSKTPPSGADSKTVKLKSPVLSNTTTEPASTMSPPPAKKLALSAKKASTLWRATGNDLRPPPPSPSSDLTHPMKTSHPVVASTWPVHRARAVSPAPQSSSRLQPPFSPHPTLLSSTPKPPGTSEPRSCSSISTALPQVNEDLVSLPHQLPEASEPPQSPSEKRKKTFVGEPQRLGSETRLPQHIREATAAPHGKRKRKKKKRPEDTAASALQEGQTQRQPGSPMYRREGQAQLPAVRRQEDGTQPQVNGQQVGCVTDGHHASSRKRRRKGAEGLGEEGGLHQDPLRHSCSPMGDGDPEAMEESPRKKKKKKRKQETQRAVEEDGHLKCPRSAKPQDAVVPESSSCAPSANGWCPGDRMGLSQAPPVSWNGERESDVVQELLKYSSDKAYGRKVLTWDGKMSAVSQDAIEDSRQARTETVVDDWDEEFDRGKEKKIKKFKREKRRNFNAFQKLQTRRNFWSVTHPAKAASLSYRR
Outline: as §1

USP38 = biological target: T2, USP38 (UniProt Q8NB14)
T2 sequence (whole entry): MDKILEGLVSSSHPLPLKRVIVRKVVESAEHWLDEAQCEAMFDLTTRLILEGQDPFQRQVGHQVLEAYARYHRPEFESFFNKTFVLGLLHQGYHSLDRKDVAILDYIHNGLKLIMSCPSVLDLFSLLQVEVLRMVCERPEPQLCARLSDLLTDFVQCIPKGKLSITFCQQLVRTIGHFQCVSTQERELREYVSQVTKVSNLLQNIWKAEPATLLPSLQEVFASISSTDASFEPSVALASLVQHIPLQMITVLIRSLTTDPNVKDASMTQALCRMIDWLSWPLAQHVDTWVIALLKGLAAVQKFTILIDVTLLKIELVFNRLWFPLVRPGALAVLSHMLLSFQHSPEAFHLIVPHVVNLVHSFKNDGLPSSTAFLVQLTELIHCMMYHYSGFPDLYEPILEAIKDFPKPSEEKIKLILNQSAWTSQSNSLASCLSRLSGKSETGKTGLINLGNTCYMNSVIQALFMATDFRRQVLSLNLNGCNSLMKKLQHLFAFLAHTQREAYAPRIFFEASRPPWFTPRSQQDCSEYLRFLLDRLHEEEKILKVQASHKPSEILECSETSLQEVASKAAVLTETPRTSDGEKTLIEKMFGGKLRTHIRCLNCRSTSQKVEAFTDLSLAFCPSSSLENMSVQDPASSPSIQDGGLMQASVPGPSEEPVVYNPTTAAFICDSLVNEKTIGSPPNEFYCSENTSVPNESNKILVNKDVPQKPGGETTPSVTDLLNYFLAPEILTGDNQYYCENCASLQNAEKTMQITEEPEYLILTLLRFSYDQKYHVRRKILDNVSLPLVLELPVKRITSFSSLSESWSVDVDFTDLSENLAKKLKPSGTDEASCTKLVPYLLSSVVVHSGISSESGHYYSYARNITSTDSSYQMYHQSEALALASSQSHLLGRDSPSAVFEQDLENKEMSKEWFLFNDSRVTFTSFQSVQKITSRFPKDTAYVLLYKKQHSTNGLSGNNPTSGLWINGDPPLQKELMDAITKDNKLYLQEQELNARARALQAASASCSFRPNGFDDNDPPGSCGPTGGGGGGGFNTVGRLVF
Outline: as §1

USP39 = biological target: T3, USP39 (UniProt Q53GS9)
T3 sequence (whole entry): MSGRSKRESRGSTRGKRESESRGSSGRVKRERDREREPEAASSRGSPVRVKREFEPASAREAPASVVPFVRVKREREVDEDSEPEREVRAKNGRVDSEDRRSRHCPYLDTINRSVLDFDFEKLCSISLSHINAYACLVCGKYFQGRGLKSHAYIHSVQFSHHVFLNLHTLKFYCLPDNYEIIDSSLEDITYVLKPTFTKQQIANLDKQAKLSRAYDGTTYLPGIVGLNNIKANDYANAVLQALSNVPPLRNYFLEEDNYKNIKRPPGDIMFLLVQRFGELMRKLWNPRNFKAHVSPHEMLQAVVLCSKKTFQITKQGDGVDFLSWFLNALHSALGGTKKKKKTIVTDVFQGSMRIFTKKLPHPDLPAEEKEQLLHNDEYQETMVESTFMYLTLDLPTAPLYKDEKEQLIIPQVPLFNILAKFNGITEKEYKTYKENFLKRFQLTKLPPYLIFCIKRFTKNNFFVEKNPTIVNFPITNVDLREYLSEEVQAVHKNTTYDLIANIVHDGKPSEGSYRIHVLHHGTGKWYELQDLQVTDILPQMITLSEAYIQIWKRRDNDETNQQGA
Outline: as §1

USP4 = biological target: T4, USP4 (UniProt Q13107)
T4 sequence (whole entry): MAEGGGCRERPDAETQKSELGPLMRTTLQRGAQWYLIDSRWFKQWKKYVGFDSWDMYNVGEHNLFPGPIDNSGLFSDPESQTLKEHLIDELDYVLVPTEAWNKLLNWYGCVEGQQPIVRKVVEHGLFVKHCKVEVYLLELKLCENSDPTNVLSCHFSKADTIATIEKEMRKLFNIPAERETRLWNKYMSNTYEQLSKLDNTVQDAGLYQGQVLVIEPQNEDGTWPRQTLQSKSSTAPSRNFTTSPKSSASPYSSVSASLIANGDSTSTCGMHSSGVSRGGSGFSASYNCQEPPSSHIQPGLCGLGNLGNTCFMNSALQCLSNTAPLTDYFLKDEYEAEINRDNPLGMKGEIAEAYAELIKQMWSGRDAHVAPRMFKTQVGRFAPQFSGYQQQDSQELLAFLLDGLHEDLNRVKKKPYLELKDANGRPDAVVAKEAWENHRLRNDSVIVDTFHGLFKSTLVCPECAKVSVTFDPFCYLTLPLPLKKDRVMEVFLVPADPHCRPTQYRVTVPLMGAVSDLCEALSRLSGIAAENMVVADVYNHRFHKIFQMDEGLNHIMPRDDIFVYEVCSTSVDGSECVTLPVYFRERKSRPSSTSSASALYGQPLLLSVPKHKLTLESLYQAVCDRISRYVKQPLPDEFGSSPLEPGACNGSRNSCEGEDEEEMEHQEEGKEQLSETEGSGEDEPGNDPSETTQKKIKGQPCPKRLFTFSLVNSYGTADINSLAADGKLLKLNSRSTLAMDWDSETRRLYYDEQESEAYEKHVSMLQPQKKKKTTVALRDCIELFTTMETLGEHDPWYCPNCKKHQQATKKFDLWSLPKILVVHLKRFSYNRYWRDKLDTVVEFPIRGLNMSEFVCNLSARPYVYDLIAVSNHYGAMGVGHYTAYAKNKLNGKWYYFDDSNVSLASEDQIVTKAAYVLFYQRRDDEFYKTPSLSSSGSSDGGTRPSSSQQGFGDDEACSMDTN
Outline: as §1

Measured: log2 ratio of Biotin-Ahx-Ub-VS probe labelling

O=C(CCl)NCCc1cccc2ccccc12
inactive: USP34 -0.192 | USP36 -0.0173 | USP38 0.0792 | USP39 -0.0508 | USP4 0.143
